{"source": "the antibiotic and cytotoxicity screens of Wong et al. (2023)", "note": "About 3,300 (8.5%) of roughly 39,000 compounds were called active. Shown is part of a subset that was picked to be rich in actives.", "data": [{"tested_on": "HepG2", "experiment": "cytotoxicity call (relative viability < 0.9)", "settings": "10 µM", "values": [{"smiles": "C[C@@H]1CN([C@@H](C)CO)C(=O)c2cc(NC(=O)C3CC3)ccc2O[C@H]1CN(C)Cc1ccc(Oc2ccccc2)cc1", "cytotoxicity call": "inactive"}, {"smiles": "C[C@H](CO)N1C[C@H](C)[C@@H](CN(C)Cc2ccc(-c3ccccc3)cc2)Oc2ccc(NC(=O)Cc3cn(C)c4ccccc34)cc2C1=O", "cytotoxicity call": "inactive"}, {"smiles": "C[C@@H]1CN([C@@H](C)CO)C(=O)c2cc(NC(=O)Nc3cccc4ccccc34)ccc2O[C@@H](C)CCCCO[C@@H]1CN(C)Cc1ccncc1", "cytotoxicity call": "inactive"}, {"smiles": "O=C(CCCCCCC(=O)Nc1ccc([C@@H]2O[C@H](CSc3nc(-c4ccccc4)c(-c4ccccc4)o3)C[C@H](c3ccccc3)O2)cc1)NO", "cytotoxicity call": "inactive"}, {"smiles": "COc1ccc(CN(C)C[C@@H]2OCCCC[C@@H](C)Oc3ccc(NC(=O)Nc4ccc(OC)cc4)cc3C(=O)N([C@@H](C)CO)C[C@H]2C)cc1", "cytotoxicity call": "inactive"}, {"smiles": "C[C@@H]1CN([C@H](C)CO)C(=O)c2cc(NC(=O)Nc3ccc4c(c3)OCO4)ccc2O[C@@H]1CN(C)S(C)(=O)=O", "cytotoxicity call": "inactive"}, {"smiles": "CC[C@@](C)(Nc1n[nH]c(=O)[nH]c1=O)C(=O)O", "cytotoxicity call": "inactive"}, {"smiles": "C[C@@H]1CN([C@@H](C)CO)S(=O)(=O)c2ccc(-c3cccnc3)cc2O[C@@H]1CN(C)CC1CCOCC1", "cytotoxicity call": "inactive"}, {"smiles": "COc1ccc(NC(=O)N(C)C[C@H]2Oc3ccc(NC(=O)Cn4cnnn4)cc3CC(=O)N([C@@H](C)CO)C[C@@H]2C)cc1", "cytotoxicity call": "inactive"}, {"smiles": "COc1ccc(COCC23Oc4ccccc4[C@H]([C@H]2CO[Si](C)(C)C(C)(C)C)n2c(c4ccccc4c(-c4ccccc4)c2=O)N3C)cc1", "cytotoxicity call": "active"}, {"smiles": "COc1ccc2[nH]c3c(-c4cccc5ccccc45)nccc3c2c1", "cytotoxicity call": "inactive"}, {"smiles": "C[C@@H]1CN([C@@H](C)CO)C(=O)c2cc(NS(=O)(=O)c3ccc(F)cc3)ccc2O[C@@H]1CN(C)S(=O)(=O)c1cccs1", "cytotoxicity call": "inactive"}, {"smiles": "Cn1c(=O)c2c(nc(N3CCNCC3)n2CC(=O)c2ccc(Cl)cc2)n(C)c1=O", "cytotoxicity call": "inactive"}, {"smiles": "CCO[C@@H]1OC(C(=O)N2CCCCCCC2)=C[C@H](c2coc3ccccc3c2=O)[C@H]1CCCOC(=O)NCCCCCC(=O)NO", "cytotoxicity call": "inactive"}, {"smiles": "CC(C)NC(=O)Nc1ccc2c(c1)C(=O)N([C@@H](C)CO)C[C@H](C)[C@H](CN(C)Cc1ccc(C(F)(F)F)cc1)OCCCC[C@@H](C)O2", "cytotoxicity call": "active"}, {"smiles": "C[C@H](CO)N1C[C@H](C)[C@H](CN(C)C(=O)NC2CCCCC2)Oc2c(NC(=O)C3CCOCC3)cccc2C1=O", "cytotoxicity call": "inactive"}, {"smiles": "CCCNC(=O)N1C[C@]2(CCN(CC2)S(=O)(=O)c2cccc(c2)OC)c2c(n(c3cc(ccc23)OC)C)[C@H]1CO", "cytotoxicity call": "inactive"}, {"smiles": "CS(=O)(=O)N1C[C@H](O)COC[C@@H]2O[C@@H](CC(=O)NCc3ccccc3)CC[C@H]21", "cytotoxicity call": "inactive"}, {"smiles": "COc1cc2c(cc1OC)CN(C[C@H]1C[C@H](c3ccccc3)O[C@H](c3ccc(NC(=O)CCCCCCC(=O)NO)cc3)O1)CC2", "cytotoxicity call": "active"}, {"smiles": "CC(C)(C)[C@H]1CCc2c(sc3nc(-c4ccccc4)cn23)C1", "cytotoxicity call": "inactive"}, {"smiles": "CCCNC(=O)Nc1ccc2c(c1)OC[C@H](C)N(C(=O)C1CCOCC1)C[C@@H](C)[C@@H](OC)CN(C)C2=O", "cytotoxicity call": "inactive"}, {"smiles": "COc1cccc(NC(=O)N(C)C[C@@H]2Oc3cc(C#CC4(O)CCCC4)ccc3S(=O)(=O)N([C@H](C)CO)C[C@H]2C)c1", "cytotoxicity call": "inactive"}, {"smiles": "C[C@H]1CN([C@@H](C)CO)C(=O)Cc2cc(NC(=O)CCCCCC(=O)Nc3ccccc3N)ccc2O[C@H]1CN(C)C(=O)Nc1cccc2ccccc12", "cytotoxicity call": "inactive"}, {"smiles": "COc1ccc(COC[C@]23NC(=O)N(C(=O)c4ccccc4)[C@H](c4ccccc4O2)[C@H]3CO[Si](C)(C)C(C)(C)C)cc1", "cytotoxicity call": "inactive"}, {"smiles": "C[C@H]1CN([C@@H](C)CO)C(=O)c2cccc(NC(=O)Nc3ccc(F)cc3)c2O[C@H]1CN(C)Cc1ccc(C(F)(F)F)cc1", "cytotoxicity call": "inactive"}, {"smiles": "CCOP(=O)(CC(=O)O[C@H]1[C@H](OC(=O)Nc2ccccc2-c2ccccc2)[C@H](OC(=O)Nc2ccccc2-c2ccccc2)[C@@H](OC)O[C@@H]1COC(=O)NCCCCCC(=O)NO)OCC", "cytotoxicity call": "active"}, {"smiles": "C[C@@H]1CN([C@@H](C)CO)C(=O)Cc2cc(NC(=O)Nc3ccccc3)ccc2O[C@@H]1CN(C)Cc1ccc(Oc2ccccc2)cc1", "cytotoxicity call": "active"}, {"smiles": "Cc1ccc(S(=O)(=O)Nc2ccc3c(c2)CC(=O)N([C@H](C)CO)C[C@H](C)[C@@H](CN(C)Cc2ccc(Cl)c(Cl)c2)O3)cc1", "cytotoxicity call": "inactive"}, {"smiles": "C[C@H]1CN([C@@H](C)CO)C(=O)c2cc(NC(=O)c3ccncc3)ccc2O[C@@H]1CN(C)S(=O)(=O)c1cccs1", "cytotoxicity call": "inactive"}, {"smiles": "C[C@@H]1CN([C@H](C)CO)C(=O)Cc2cc(N(C)C)ccc2O[C@H]1CN(C)S(=O)(=O)c1ccc(Cl)cc1", "cytotoxicity call": "inactive"}, {"smiles": "C[C@H]1CN([C@@H](C)CO)C(=O)c2cc(NC(=O)Nc3ccc4c(c3)OCO4)ccc2O[C@@H]1CN(C)C(=O)Nc1ccc(C(F)(F)F)cc1", "cytotoxicity call": "inactive"}, {"smiles": "C[C@@H]1CN([C@@H](C)CO)C(=O)c2cc(NC(=O)Nc3ccc(C(F)(F)F)cc3)ccc2O[C@@H](C)CCCCO[C@H]1CN(C)S(=O)(=O)c1ccccc1", "cytotoxicity call": "inactive"}, {"smiles": "CCOC(=O)N1CCN(C(=O)CN(C)S(=O)(=O)c2ccc3c(c2)c(=O)n(C)c(=O)n3C)CC1", "cytotoxicity call": "inactive"}, {"smiles": "C[C@H]1CN([C@@H](C)CO)C(=O)c2cccc(NC(=O)Nc3ccc4c(c3)OCO4)c2O[C@H]1CN(C)Cc1ccc(Oc2ccccc2)cc1", "cytotoxicity call": "active"}, {"smiles": "COc1ccc(NC(=O)N(C)C[C@@H]2OCCCC[C@H](C)Oc3ccc(NS(=O)(=O)c4ccc(OC)cc4)cc3C(=O)N([C@H](C)CO)C[C@@H]2C)cc1", "cytotoxicity call": "inactive"}, {"smiles": "C[C@H](CO)N1C[C@H](C)[C@@H](CN(C)CC2CCCCC2)OCc2ccccc2-c2c(n(C)c3ccccc23)C1=O", "cytotoxicity call": "inactive"}, {"smiles": "COc1ccc([C@H]([C@H](Cc2ccccc2)OC(C)=O)N(C/C=C/[C@@H](OC(C)=O)c2ccccc2)[C@@H](Cc2ccccc2)C(OC)OC)cc1", "cytotoxicity call": "active"}, {"smiles": "CN1CCN(C(=O)C[C@H]2CC[C@@H]3[C@H](COC[C@H](O)CN3C(=O)C3CC3)O2)CC1", "cytotoxicity call": "inactive"}, {"smiles": "C[C@@H]1CC[C@@]2(OC1)O[C@H]1C[C@H]3[C@H]4C[C@@H](O)[C@H]5C[C@@H](O[C@@H]6O[C@H](CO)[C@H](O[C@@H]7O[C@H](CO)[C@@H](O)[C@H](O[C@@H]8OC[C@@H](O)[C@H](O)[C@H]8O)[C@H]7O[C@@H]7O[C@H](CO)[C@@H](O[C@@H]8O[C@H](CO)[C@@H](O)[C@H](O)[C@H]8O)[C@H](O)[C@H]7O)[C@H](O)[C@H]6O)CC[C@]5(C)[C@@H]4CC[C@]3(C)[C@H]1[C@@H]2C", "cytotoxicity call": "active"}, {"smiles": "C[C@@H]1CCCCO[C@H](CN(C)C(=O)Nc2cccc3ccccc23)[C@@H](C)CN([C@H](C)CO)C(=O)c2cc(NS(=O)(=O)c3ccccc3)ccc2O1", "cytotoxicity call": "inactive"}, {"smiles": "COc1cccc(C(=O)Nc2ccc3c(c2)C(=O)N(C)[C@H]2CC[C@H](CC(=O)NCC4CC4)O[C@@H]2CO3)c1", "cytotoxicity call": "inactive"}, {"smiles": "C[C@H]1CN([C@@H](C)CO)C(=O)Cc2cc(NC(=O)Nc3cccc4ccccc34)ccc2O[C@@H]1CN(C)Cc1ccc(-c2ccccc2)cc1", "cytotoxicity call": "inactive"}, {"smiles": "C[C@@H]1CN([C@H](C)CO)C(=O)Cc2cc(NC(=O)Nc3cccc4ccccc34)ccc2O[C@@H]1CN(C)Cc1ccccc1", "cytotoxicity call": "active"}, {"smiles": "O=C(O)CCCNc1n[nH]c(=O)[nH]c1=O", "cytotoxicity call": "inactive"}, {"smiles": "Cc1ccc(S(=O)(=O)N(C)C[C@H]2Oc3ccc(NS(=O)(=O)c4cccs4)cc3C(=O)N([C@@H](C)CO)C[C@H]2C)cc1", "cytotoxicity call": "inactive"}, {"smiles": "CC(CCC(=O)O)C1CCC2C3CCC4CC(O)CCC4(C)C3CCC12C", "note": "(stereo not given)", "cytotoxicity call": "inactive"}, {"smiles": "O=C1NC(=O)[C@@]2(CC[C@H](C(=O)O)C2)N1", "cytotoxicity call": "inactive"}, {"smiles": "C[C@H](CO)N1C[C@H](C)[C@H](CN(C)S(=O)(=O)c2ccc(Cl)cc2)Oc2c(NC(=O)c3ccc(-c4nccs4)cc3)cccc2C1=O", "cytotoxicity call": "active"}, {"smiles": "C[C@@H]1CN([C@@H](C)CO)C(=O)c2cc(NC(=O)Nc3ccc(F)cc3)ccc2O[C@@H]1CN(C)Cc1ccc(Oc2ccccc2)cc1", "cytotoxicity call": "active"}, {"smiles": "C[C@H]1CN([C@@H](C)CO)C(=O)Cc2cc(NC(=O)Cc3ccccc3)ccc2O[C@H]1CN(C)Cc1ccc(-c2ccccc2)cc1", "cytotoxicity call": "active"}, {"smiles": "C[C@@H]1CCCCO[C@H](CN(C)C(=O)CCCN(C)C)[C@H](C)CN([C@@H](C)CO)C(=O)c2cc(NC(=O)Nc3ccc(F)cc3)ccc2O1", "cytotoxicity call": "inactive"}, {"smiles": "C[C@@H]1CN([C@@H](C)CO)C(=O)c2cccc(NS(=O)(=O)c3cccs3)c2O[C@@H]1CN(C)S(C)(=O)=O", "cytotoxicity call": "inactive"}, {"smiles": "C[C@@H](N)CCc1ccc(Br)cc1", "cytotoxicity call": "inactive"}, {"smiles": "C[C@@H]1CN([C@H](C)CO)C(=O)c2cccc(NC(=O)c3ccncc3)c2O[C@H]1CN(C)S(=O)(=O)c1ccc(F)cc1", "cytotoxicity call": "inactive"}, {"smiles": "COc1cccc(C#Cc2ccc3c(c2)O[C@@H](CN(C)C(=O)CN2CCOCC2)[C@H](C)CN([C@@H](C)CO)S3(=O)=O)c1", "cytotoxicity call": "inactive"}, {"smiles": "COc1ccc(S(=O)(=O)Nc2cccc3c2O[C@H](CN(C)C(=O)Nc2cccc4ccccc24)[C@H](C)CN([C@H](C)CO)C3=O)cc1", "cytotoxicity call": "inactive"}, {"smiles": "COc1ccc(S(=O)(=O)Nc2ccc3c(c2)CC(=O)N([C@@H](C)CO)C[C@H](C)[C@@H](CN(C)S(=O)(=O)c2ccccc2)O3)cc1", "cytotoxicity call": "inactive"}, {"smiles": "Cc1ccc(S[C@]2(C(=O)NCCN3CCOCC3)CC(=O)N(Cc3cc(C(F)(F)F)cc(C(F)(F)F)c3)[C@@H]2c2ccc(CO)cc2I)cc1", "cytotoxicity call": "inactive"}, {"smiles": "CNC(=O)C[C@H]1CC[C@H]2[C@@H](COC[C@@H](O)CN2C(=O)c2ccccn2)O1", "cytotoxicity call": "inactive"}, {"smiles": "C[C@@H]1CN([C@@H](C)CO)C(=O)c2cc(NC(=O)Nc3ccc(F)cc3)ccc2O[C@@H](C)CCCCO[C@H]1CN(C)Cc1ccc(C(=O)O)cc1", "cytotoxicity call": "inactive"}, {"smiles": "Cc1cccnc1[C@@H](NC(=O)C1CCN(CCOc2ccc(Cl)cc2Cl)CC1)c1ccc(F)cc1", "cytotoxicity call": "inactive"}, {"smiles": "c1ccc(Nc2nc3c(ccc4ccccc43)s2)cc1", "cytotoxicity call": "active"}, {"smiles": "CCn1nnc2c(SCC(N)=O)ncnc21", "cytotoxicity call": "inactive"}, {"smiles": "C[C@@H]1CN([C@H](C)CO)C(=O)c2cc(NC(=O)Cc3ccccc3)ccc2O[C@@H](C)CCCCO[C@@H]1CN(C)Cc1ccc(C(=O)O)cc1", "cytotoxicity call": "inactive"}, {"smiles": "C[C@@H]1CN([C@H](C)CO)C(=O)c2cc(NC(=O)NC3CCCCC3)ccc2O[C@@H](C)CCCCO[C@H]1CN(C)Cc1ccccc1", "cytotoxicity call": "inactive"}]}]}
